Each structure is given as a SMILES string. Where a structure was tested more than once in an assay, its records may differ in their call. The source made the active and inactive calls. Rule for the calls: active = hit-call score of the fitted dose curve at least 0.9, where 1 is the maximum; inactive = score below 0.9.

Read-out in this test: Vascular endothelial growth factor receptor 2 (Homo sapiens) (UniProt P35968)
Briefly: BSK_4H_VEGFRII: BioMAP Diversity Plus: 4H Assay for Vascular endothelial growth factor receptor 2 (VEGFR2) Biomarker Activity (AID 2283031). To be noted: primary human endothelial cells (HUVEC); actives raise or lower the signal. Here is the method: BSK_4H is a cell-based, multiplexed-readout assay that uses umbilical vein endothelium, a human vascular primary cell, with measurements taken at 24 hours after chemical dosing in a 96-well plate.BSK_4H_VEGFRII is an assay component measured in the BSK_4H assay. It measures VEGFRII antibody related to regulation of gene expression using ELISA technology.Data from the assay component BSK_4H_VEGFRII was analyzed into 1 assay endpoint. This assay endpoint, BSK_4H_VEGFRII, was analyzed with bidirectional fitting relative to DMSO as the negative control and baseline of activity. Using a type of binding reporter, gain or loss-of-signal activity can be used to understand changes in the signaling as they relate to the gene KDR. Furthermore, this assay endpoint can be referred to as a primary readout, because this assay has produced multiple assay endpoints where this one serves a signaling function. To generalize the intended target to other relatable targets, this assay endpoint is annotated to the kinase intended target family, where the subfamily is receptor tyrosine kinase.
The levels of cell surface (or secreted, indicated by the prefix "s") biomarker endpoints were measured by ELISA. Overt cytotoxicity to cells in confluent adherent cultures (all systems other than the BT system) was assessed by measuring total protein levels using sulforhodamine B (SRB) staining in parallel cultures at the time of biomarker measurements, indicated as SRB endpoints. For proliferation assays for adherent cell types, individual cell types are cultured at sub-confluence and relative cell numbers quantified by SRB staining at time points optimized for each system (48 h: 3C and CASM3C systems; 72 h: BT and HDF3CGF systems; 96 h: SAg system). SRB was performed by staining cells with 0.1% SRB after fixation with 10% TCA and reading wells at 560 nm.Viability and proliferation of PBMC (T cells) was quantified by Alamar Blue reduction for the SAg and BT systems. For PBMC viability (referred to as PBMC Cytotoxicity within the assay endpoint names), cells were plated (75,000/well in a 96-well plate) and then chemical samples added for 1 h before addition of activators, SEB and TSST-1 (20 ng/mL final concentration each). Cells were incubated for 90 h. Then, Alamar Blue (20 uL/well) (Invitrogen, Cat DAL1100) was added for 6 h, and the plates were read with a fluorescence microplate reader at 546/580 nm (excitation/emission). For PBMC proliferation, cells were plated and activated as above but incubated for only 16 h prior to addition of Alamar Blue. Plates were read after 6 h.
Broadly, the AC50 is the midpoint of the concentration-response curve, whichever way the signal moves. With `CC(C)N(C(=O)SCC(Cl)=C(Cl)Cl)C(C)C`, the AC50 was 31.1 µM (active).
With `CCCSP(=O)(OCC)Oc1ccc(Br)cc1Cl` (stereo not given), the outcome was inactive.
Regarding `CCc1cnc(C2=NC(C)(C(C)C)C(=O)N2)c(C(=O)O)c1` (stereo not given), the result was inactive.
The same measure, in the same setting: the result for `CN(C)NC(=O)CCC(=O)O` reads “inactive”.
As for `CC(COc1ccc(Oc2ccccc2)cc1)Oc1ccccn1` (stereo not given), the outcome was inactive.
Regarding `CCOP(=S)(Oc1cnc(C(C)(C)C)nc1)OC(C)C` (stereo not given), the AC50 is 31.9 µM (active).
In the case of `CC(C)[C@H](C(=O)O[C@H](C#N)c1cccc(Oc2ccccc2)c1)c1ccc(Cl)cc1`, the outcome was inactive.
As for `CCOP(=S)(OCC)Oc1cc(C)nc(C(C)C)n1`, the outcome was inactive.
`C#CC(C)(C)NC(=O)c1cc(Cl)cc(Cl)c1`: the result was inactive.
For the compound `COP(=O)(NC(C)=O)SC` (stereo not given), the result was inactive.
With `CC(C1CC1)C(O)(Cn1cncn1)c1ccc(Cl)cc1` (stereo not given), the result was inactive.
Consider `CC(C)=CC1C(C(=O)OCN2C(=O)C3=C(CCCC3)C2=O)C1(C)C` (stereo not given), for which the result was inactive.
With `CCCOc1nn(C(=O)NS(=O)(=O)c2ccccc2C(=O)OC)c(=O)n1C`, the outcome was inactive.
As to `CCOC(=O)CC(SP(=O)(OC)OC)C(=O)OCC` (stereo not given), the result was inactive.
On to `CNC(=O)Oc1cccc2c1OC(C)(C)O2`, for which the result was inactive.
Take `CCOP(=S)(OCC)SCCSCC`: the outcome was inactive.
As for `Cc1cc(C2CC2)nc(Nc2ccccc2)n1`, the result was inactive.
`C#CCC1=C(C)C(OC(=O)C2C(C=C(C)C)C2(C)C)CC1=O` (stereo not given): the outcome was inactive.
Still for that read-out and setting: then `N#CSCSC#N`, with “inactive”; and `CN1COCN(Cc2cnc(Cl)s2)C1=N[N+](=O)[O-]`, with “inactive”.
Same read-out and setting: then `Cc1nn(-c2cc(NS(C)(=O)=O)c(Cl)cc2Cl)c(=O)n1C(F)F`, with “inactive”; and `CON=C(C(=O)OC)c1ccccc1CON=C(C)c1cccc(C(F)(F)F)c1`, with “inactive”.
Regarding `CCOP(=O)(NC(C)C)Oc1ccc(SC)c(C)c1` (stereo not given), the outcome was inactive.
`O=[N+]([O-])c1cc(C(F)(F)F)c(Cl)c([N+](=O)[O-])c1Nc1ncc(C(F)(F)F)cc1Cl`: the outcome was inactive and the AC50 was 1.2 µM (active).
On to `CCNc1nc(Cl)nc(NC(C)(C)C#N)n1`, for which the result was inactive.
Take `CSc1nnc(C(C)(C)C)c(=O)n1N`: the outcome was inactive.
Regarding `CCOP(=S)(OCC)Oc1ccc([N+](=O)[O-])cc1`, the outcome was inactive.
Still for that read-out and setting: then `Nc1nc(N)nc(NC2CC2)n1`, with “inactive”.
Regarding `S=C1NCCN1`, the outcome was inactive.
`CN(C)C(=O)Nc1cccc(C(F)(F)F)c1`: the outcome was inactive.
Regarding `CCOP(=S)(OCC)OC(Cl)C(Cl)(Cl)Cl` (stereo not given), the outcome was inactive.
As to `Nc1c(Cl)cc([N+](=O)[O-])cc1Cl`, the outcome was inactive.
As to `CNC(=O)ON=C(SC)C(=O)N(C)C`, the outcome was inactive.
Still for that read-out and setting: then `CCC(CC)Nc1c([N+](=O)[O-])cc(C)c(C)c1[N+](=O)[O-]`, with “inactive”; and `CCCSP(=O)(OCC)SCCC`, with “inactive”; and `CSc1nc(NC(C)C)nc(NC(C)C)n1`, with “inactive”.
On to `CCCCOC(=O)c1ccccc1C(=O)O`, for which the result was inactive.
`O=C(O)c1cc(Oc2ccc(C(F)(F)F)cc2Cl)ccc1[N+](=O)[O-]`: the result was inactive.
For `CC1=NNC(=O)N(/N=C/c2cccnc2)C1`, the outcome was inactive.

The record behind these values is PubChem BioAssay (EPA / NIEHS).
